The text below walks through data of the supplement of paper PMC12067093, “Discovery and optimisation of a covalent ligand for TRIM25 and its application to targeted protein ubiquitination” (Chemical Science, 2025).

Compound in this assay: CC1Cc2ccccc2N1C(=O)C1CCCN(C1)C(=O)CCl (mixture of isomers) [TRIM25 ligand 11 (diastereomer mixture)]
Nature of the assay: probe-labelled cysteine peptide fold change vs DMSO (competition) (log2 fold change); higher = less target engagement (more negative = stronger competition). As to conditions: THP-1, incubation time: 4 h.

The full data set covers some 21,000 targets. This sample favours those with the largest changes.
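Also: competitive chemoproteomic profiling in live THP-1 cells with an iodoacetamide desthiobiotin (IA-DTB) probe, comparing probe-labelled peptide intensities in compound-treated cells against DMSO-treated controls.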

Sequence of UniProt P19544 (P19544 whole entry): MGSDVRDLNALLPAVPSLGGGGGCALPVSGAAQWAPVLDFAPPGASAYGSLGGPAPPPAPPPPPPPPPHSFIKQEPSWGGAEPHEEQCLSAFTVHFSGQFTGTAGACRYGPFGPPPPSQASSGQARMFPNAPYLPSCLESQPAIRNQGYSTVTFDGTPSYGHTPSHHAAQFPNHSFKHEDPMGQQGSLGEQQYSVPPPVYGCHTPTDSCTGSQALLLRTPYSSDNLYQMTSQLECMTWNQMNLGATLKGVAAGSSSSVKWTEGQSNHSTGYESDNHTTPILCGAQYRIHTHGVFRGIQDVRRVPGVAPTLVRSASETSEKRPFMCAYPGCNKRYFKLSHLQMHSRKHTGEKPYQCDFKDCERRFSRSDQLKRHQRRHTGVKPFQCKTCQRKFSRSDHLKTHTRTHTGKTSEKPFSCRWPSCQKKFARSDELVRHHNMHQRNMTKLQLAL
Sequence of UniProt Q9NW82 (Q9NW82 whole entry, looked up): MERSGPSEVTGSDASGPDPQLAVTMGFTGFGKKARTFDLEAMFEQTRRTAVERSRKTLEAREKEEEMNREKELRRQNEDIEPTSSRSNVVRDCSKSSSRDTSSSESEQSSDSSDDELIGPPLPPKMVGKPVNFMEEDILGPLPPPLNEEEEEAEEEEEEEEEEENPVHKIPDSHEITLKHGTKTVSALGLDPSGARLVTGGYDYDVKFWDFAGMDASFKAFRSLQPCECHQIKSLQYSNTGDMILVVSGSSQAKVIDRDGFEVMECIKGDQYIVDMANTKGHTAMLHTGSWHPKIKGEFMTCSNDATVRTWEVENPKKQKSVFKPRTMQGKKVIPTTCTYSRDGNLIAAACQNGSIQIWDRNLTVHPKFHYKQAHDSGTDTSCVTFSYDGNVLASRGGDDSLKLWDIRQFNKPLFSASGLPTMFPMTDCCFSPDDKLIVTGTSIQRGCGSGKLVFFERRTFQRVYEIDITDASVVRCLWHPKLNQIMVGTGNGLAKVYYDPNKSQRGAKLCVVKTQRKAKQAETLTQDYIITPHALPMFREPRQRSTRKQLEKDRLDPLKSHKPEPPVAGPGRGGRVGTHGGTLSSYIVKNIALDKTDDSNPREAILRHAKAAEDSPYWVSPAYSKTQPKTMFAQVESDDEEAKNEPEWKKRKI
Sequence of UniProt Q3KQV9 (Q3KQV9 whole entry, looked up): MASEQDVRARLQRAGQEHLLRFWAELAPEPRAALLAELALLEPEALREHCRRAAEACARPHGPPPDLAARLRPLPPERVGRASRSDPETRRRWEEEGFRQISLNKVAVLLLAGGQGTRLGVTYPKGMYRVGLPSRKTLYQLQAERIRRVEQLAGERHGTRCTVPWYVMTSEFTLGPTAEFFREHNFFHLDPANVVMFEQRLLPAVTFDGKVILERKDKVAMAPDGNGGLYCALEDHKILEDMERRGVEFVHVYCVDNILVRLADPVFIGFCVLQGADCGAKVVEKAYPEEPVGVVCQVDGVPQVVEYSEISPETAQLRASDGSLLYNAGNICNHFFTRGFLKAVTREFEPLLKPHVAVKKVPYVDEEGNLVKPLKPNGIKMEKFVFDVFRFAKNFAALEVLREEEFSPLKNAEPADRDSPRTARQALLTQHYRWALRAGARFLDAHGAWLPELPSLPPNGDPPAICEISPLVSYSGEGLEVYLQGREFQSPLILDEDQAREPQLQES
Sequence of UniProt O75717 (O75717 whole entry, looked up): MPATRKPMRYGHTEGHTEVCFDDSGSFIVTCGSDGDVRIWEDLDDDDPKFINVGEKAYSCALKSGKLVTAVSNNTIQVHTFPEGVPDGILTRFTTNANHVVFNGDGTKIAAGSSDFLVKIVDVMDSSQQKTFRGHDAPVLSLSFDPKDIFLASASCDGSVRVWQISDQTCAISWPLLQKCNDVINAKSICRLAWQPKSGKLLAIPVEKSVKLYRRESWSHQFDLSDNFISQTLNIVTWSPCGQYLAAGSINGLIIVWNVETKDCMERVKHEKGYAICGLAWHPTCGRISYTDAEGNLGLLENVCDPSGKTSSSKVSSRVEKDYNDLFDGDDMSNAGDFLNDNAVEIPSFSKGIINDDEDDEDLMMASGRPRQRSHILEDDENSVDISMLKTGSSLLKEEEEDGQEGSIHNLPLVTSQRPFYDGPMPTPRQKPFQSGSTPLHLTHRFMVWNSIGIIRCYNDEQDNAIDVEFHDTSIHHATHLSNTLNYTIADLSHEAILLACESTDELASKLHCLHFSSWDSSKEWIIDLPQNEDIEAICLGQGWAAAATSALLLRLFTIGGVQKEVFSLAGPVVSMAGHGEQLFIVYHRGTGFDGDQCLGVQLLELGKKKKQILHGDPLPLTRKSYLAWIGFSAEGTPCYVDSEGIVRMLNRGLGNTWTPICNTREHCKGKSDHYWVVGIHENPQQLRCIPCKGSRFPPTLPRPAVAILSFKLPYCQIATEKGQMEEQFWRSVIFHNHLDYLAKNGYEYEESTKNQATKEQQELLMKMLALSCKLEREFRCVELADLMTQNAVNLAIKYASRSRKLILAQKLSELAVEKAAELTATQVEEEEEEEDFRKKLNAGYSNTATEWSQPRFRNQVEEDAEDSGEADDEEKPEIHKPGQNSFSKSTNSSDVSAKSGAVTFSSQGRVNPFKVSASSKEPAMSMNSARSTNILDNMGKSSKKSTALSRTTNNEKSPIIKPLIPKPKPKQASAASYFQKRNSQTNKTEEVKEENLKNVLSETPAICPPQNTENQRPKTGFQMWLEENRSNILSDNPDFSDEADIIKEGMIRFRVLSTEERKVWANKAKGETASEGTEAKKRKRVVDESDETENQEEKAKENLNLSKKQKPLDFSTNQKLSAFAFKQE
Sequence of UniProt Q9NXH9 (Q9NXH9 whole entry, looked up): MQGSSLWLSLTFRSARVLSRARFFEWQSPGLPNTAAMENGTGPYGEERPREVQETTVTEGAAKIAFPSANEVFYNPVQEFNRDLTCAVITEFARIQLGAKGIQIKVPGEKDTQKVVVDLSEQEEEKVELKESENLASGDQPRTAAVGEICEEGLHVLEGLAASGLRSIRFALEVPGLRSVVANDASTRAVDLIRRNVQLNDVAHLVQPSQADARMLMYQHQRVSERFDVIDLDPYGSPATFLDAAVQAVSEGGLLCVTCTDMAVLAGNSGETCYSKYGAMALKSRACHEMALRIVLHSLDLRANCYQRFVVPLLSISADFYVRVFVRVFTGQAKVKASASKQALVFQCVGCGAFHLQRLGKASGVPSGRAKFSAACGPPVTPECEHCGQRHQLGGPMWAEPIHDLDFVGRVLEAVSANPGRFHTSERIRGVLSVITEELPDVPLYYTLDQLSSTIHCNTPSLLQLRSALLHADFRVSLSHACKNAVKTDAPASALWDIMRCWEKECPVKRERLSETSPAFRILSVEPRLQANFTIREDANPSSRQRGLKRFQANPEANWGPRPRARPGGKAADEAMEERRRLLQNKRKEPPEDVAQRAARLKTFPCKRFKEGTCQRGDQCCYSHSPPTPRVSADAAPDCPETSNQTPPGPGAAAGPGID
Sequence of UniProt Q9UNY4 (Q9UNY4 whole entry, looked up): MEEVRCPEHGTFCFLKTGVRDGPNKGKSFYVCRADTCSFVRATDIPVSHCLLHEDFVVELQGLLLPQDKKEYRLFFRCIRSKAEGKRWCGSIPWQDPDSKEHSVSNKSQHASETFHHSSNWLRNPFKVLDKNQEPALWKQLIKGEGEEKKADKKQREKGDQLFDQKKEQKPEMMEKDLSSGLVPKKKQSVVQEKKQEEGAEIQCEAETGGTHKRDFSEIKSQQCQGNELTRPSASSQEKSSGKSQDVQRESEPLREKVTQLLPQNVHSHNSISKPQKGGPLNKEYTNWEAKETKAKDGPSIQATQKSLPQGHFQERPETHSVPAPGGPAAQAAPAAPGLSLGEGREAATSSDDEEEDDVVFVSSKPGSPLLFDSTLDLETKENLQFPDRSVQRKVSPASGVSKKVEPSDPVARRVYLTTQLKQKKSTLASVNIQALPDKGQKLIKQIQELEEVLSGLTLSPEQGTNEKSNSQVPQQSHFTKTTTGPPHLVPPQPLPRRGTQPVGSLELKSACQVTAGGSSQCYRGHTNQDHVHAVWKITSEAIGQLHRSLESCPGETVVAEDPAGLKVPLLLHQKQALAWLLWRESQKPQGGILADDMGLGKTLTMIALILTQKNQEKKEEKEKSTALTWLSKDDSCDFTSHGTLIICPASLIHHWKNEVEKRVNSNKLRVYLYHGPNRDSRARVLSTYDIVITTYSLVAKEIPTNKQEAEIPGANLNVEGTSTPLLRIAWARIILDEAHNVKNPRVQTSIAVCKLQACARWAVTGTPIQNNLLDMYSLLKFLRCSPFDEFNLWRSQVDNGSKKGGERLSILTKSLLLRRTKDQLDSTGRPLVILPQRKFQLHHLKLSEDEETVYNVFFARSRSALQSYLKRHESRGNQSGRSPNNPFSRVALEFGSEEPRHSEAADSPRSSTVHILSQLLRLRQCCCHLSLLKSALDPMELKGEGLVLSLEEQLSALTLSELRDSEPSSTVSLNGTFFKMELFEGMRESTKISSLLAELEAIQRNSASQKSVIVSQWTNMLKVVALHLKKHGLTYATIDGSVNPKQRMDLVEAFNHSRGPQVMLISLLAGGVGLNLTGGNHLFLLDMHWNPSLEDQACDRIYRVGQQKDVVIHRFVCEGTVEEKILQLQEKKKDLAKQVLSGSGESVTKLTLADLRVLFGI
Sequence of UniProt Q8IV63 (Q8IV63 whole entry, looked up): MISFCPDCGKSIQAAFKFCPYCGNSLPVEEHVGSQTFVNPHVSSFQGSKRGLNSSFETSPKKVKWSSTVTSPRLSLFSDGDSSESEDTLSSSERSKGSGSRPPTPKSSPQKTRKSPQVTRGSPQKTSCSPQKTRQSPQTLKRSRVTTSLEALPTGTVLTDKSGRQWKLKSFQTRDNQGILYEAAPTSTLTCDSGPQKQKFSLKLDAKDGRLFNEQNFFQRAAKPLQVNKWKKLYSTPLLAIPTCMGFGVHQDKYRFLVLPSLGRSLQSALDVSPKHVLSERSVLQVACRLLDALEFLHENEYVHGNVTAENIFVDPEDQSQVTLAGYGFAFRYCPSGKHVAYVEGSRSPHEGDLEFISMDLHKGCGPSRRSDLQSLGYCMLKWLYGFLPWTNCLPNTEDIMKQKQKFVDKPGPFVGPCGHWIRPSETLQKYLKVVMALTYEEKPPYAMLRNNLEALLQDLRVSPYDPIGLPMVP

For the target “WNK1_Q9H4A3_1135_VVECQLETHNR (UniProt Q9H4A3)”, the “probe-labelled cysteine peptide fold change” value (10 µM) is 0.0982 and the “probe-labelled cysteine peptide fold change” value (50 µM) came to 0.156.
Taken in the same sequence, the figures for “TXNIP_Q9H3M7_49_ILACGVAK (UniProt Q9H3M7)” were 0.365 and 0.565.
Taken in the same sequence, the figures for “TTF2_Q9UNY4_1118_FVCEGTVEEK (UniProt Q9UNY4)” were -0.132 and -0.00382.
For “VAV1_P15498_31_VTWDGAQVCELAQALR (UniProt P15498)” the same measures were 0.0648 and 0.411.
Consider “VPS11_Q9H270_586_EAPGCR (UniProt Q9H270)”, for which the “probe-labelled cysteine peptide fold change” value is, setting by setting: (10 µM) 0.694; (50 µM) 1.1.
For “WDR47_O94967_322_SLNPALDGLTCGLTSHDK (UniProt O94967)”, the “probe-labelled cysteine peptide fold change” value (10 µM) stood at 0.104 and the “probe-labelled cysteine peptide fold change” value (50 µM) was -0.116.
Taken in the same sequence, the figures for “UACA_Q9BZF9_481_ALALECER (UniProt Q9BZF9)” were -0.0367 and 0.0956.
Taken in the same sequence, the figures for USP4_Q13107_7_AEGGGCR (UniProt Q13107) were 0.644 and 0.609.
“UBR1_Q8IWV7_1726_LHLVWQQHCIIEEIAR (UniProt Q8IWV7)”: the “probe-labelled cysteine peptide fold change” value is -0.0216 (10 µM) and 0.0386 (50 µM).
As to “TUBA1B_P68363_213_SKLEFSIYPAPQVSTAVVEPYNSILTTHTTLEHSDCAFMVDNEAIYDICRR<|>TUBA4A_P68366_213_SKLEFSIYPAPQVSTAVVEPYNSILTTHTTLEHSDCAFMVDNEAIYDICRR<|>TUBA1A_Q9BQE3_213_SKLEFSIYPAPQVSTAVVEPYNSILTTHTTLEHSDCAFMVDNEAIYDICRR (UniProt Q9BQE3+P68366+P68363)”, the “probe-labelled cysteine peptide fold change” value (10 µM) is 0.181 and the “probe-labelled cysteine peptide fold change” value (50 µM) is -0.0591.
For the target “TXNL1_O43396_135+149_AGCECLNESDEHGFDNCLR (UniProt O43396)”, the “probe-labelled cysteine peptide fold change” value is, setting by setting: (10 µM) 0.0914; (50 µM) -0.234.
For “VPS13B_Q7Z7G8_3937_VACDVEVDGVR (UniProt Q7Z7G8)” the same measures were 0.0676 and -0.592.
Taken in the same sequence, the figures for “TTLL12_Q14166_418_WGEDNHWICK (UniProt Q14166)” were 0.0917 and 0.0468.
For “TSPYL1_Q9H0U9_375_NQDLICSFFTWFSDHSLPESDK (UniProt Q9H0U9)” the same measures were 0.789 and 0.39.
Regarding “USP40_Q9NVE5_50_NQGGTCYLNSLLQTLHFTPEFR (UniProt Q9NVE5)”, the “probe-labelled cysteine peptide fold change” value by setting is: (10 µM) -0.26; (50 µM) -0.513.
Regarding “UAP1L1_Q3KQV9_271+278_LADPVFIGFCVLQGADCGAK (UniProt Q3KQV9)”, the “probe-labelled cysteine peptide fold change” value is 0.0951 (10 µM) and 0.0877 (50 µM).
Taken in the same sequence, the figures for “UFC1_Q9Y3C8_116_ICLTDHFKPLWAR (UniProt Q9Y3C8)” were -0.522 and -0.68.
Taken in the same sequence, the figures for “UNK_Q9C0B0_100_YDEATGLCPEGDECPFLHR (UniProt Q9C0B0)” were 0.613 and 0.284.
As to “TSR1_Q2NL82_618_AKEELIFHCGFR (UniProt Q2NL82)”, the “probe-labelled cysteine peptide fold change” value is 0.00999 (10 µM) and 0.0707 (50 µM).
Turning to “TTC30B_Q8N4P2_619_DSVIQECVQFLEHCELHGR (UniProt Q8N4P2)”, the “probe-labelled cysteine peptide fold change” value by setting is: (10 µM) 0.056; (50 µM) 0.655.
For “WDR70_Q9NW82_383_QAHDSGTDTSCVTFSYDGNVLASR (UniProt Q9NW82)” the same measures were 0.312 and -0.591.
Taken in the same sequence, the figures for “WDR47_O94967_672_GSIYCVAWSPCGQLLATGSNDK (UniProt O94967)” were -0.126 and -0.567.
As to “WDHD1_O75717_781_CVELADLMTQNAVNLAIK (UniProt O75717)”, the “probe-labelled cysteine peptide fold change” value stood at 0.0994 (10 µM) and 0.0632 (50 µM).
With “TTYH3_Q9C0H2_486_CENTPLIGR (UniProt Q9C0H2)”, the “probe-labelled cysteine peptide fold change” value reads like this: (10 µM) -0.0936; (50 µM) -0.00547.
Taken in the same sequence, the figures for “TXNRD1_Q16881_625_QLDSTIGIHPVCAEVFTTLSVTK (UniProt Q16881)” were 0.301 and 0.194.
Take “UBR4_Q5T4S7_4839+4841_QMEELIEEPGLTCCICR (UniProt Q5T4S7)”: the “probe-labelled cysteine peptide fold change” value stood at 0.337 (10 µM) and 0.209 (50 µM).
Taken in the same sequence, the figures for “WWP2_O00308_186_HQPPSTNCFGGR (UniProt O00308)” were -0.035 and -0.168.
For “UBE2O_Q9C0C9_598_VQSCPDPAVYGVVQSGDHIGR (UniProt Q9C0C9)” the same measures were -0.0239 and -0.0974.
Taken in the same sequence, the figures for “TTC27_Q6P3X3_514_ETPSLYCLLGDVLGDHSCYDK (UniProt Q6P3X3)” were -0.201 and -0.392.
As for “TRMT1_Q9NXH9_376_FSAACGPPVTPECEHCGQR (UniProt Q9NXH9)”, the “probe-labelled cysteine peptide fold change” value (10 µM) stood at 0.157 and the “probe-labelled cysteine peptide fold change” value (50 µM) was found to be 0.015.
Taken in the same sequence, the figures for “UBR2_Q8IWV8_1360_ILSDEDKPLFGPLPCR (UniProt Q8IWV8)” were -0.139 and -0.289.
On to “VPS29_Q9UBQ0_36+41_IQHILCTGNLCTK (UniProt Q9UBQ0)”, for which the “probe-labelled cysteine peptide fold change” value reads like this: (10 µM) 0.0402; (50 µM) -0.0827.
“WDR7_Q9Y4E6_326_ELLICPPVTR (UniProt Q9Y4E6)”: the “probe-labelled cysteine peptide fold change” value was determined as 0.0845 (10 µM) and 0.185 (50 µM).
Taken in the same sequence, the figures for “WDFY4_Q6ZS81_835_QWPDLEERMDEGDAAIMHPGVVCIMVR (UniProt Q6ZS81)” were -0.279 and -0.333.
For “WT1_P19544_385_HTGVKPFQCK (UniProt P19544)” the same measures were -0.144 and -0.103.
In the case of “UBR4_Q5T4S7_1662_LCTFTITQK (UniProt Q5T4S7)”, the “probe-labelled cysteine peptide fold change” value is -0.119 (10 µM) and -0.0801 (50 µM).
Taken in the same sequence, the figures for “VRK3_Q8IV63_128_TSCSPQK (UniProt Q8IV63)” were 0.0233 and -0.142.
Taken in the same sequence, the figures for “WDR44_Q5JSH3_642_ECLCCFQHIDFVTAIAFHPR (UniProt Q5JSH3)” were 0.143 and 0.281.
With “VEZF1_Q14119_327_TCMSEETSNQK (UniProt Q14119)”, the “probe-labelled cysteine peptide fold change” value reads like this: (10 µM) -0.186; (50 µM) -0.42.
On to “WDFY4_Q6ZS81_878_QVMCEAGLLGTLMASCHR (UniProt Q6ZS81)”, for which the “probe-labelled cysteine peptide fold change” value (10 µM) was found to be 0.0899 and the “probe-labelled cysteine peptide fold change” value (50 µM) is -0.0334.
